The nature of assay [1]: Immunotoxin (HA22) sensitization/mitigation study. Vehicle arm (PBS) (AID 1159510). The following applies: cancer cells viability with PBS vehicle (HA22 study); series mostly up to 46.1 µM.
The nature of assay [2]: Immunotoxin (SS1P) sensitization/mitigation study. Vehicle arm (DMEM) (AID 1159513). Conditions: cell viability with vehicle (DMEM); series mostly up to 46.1 µM.

Active and inactive are the calls of the source. No rule for the calls is given here.
Potency is read from the fitted curve at half-maximal effect.

As to `CO[C@@H]1[C@H](N(C)C(=O)c2ccccc2)C[C@H]2O[C@]1(C)n1c3ccccc3c3c4c(c5c6ccccc6n2c5c31)C(=O)NC4`, the Potency in assay [1] was 0.469 µM (active); in assay [2], 1.05 µM (active).
For `CC(=O)N(C)C1(c2ccccc2)CCN(CCC[C@]2(c3ccc(Cl)c(Cl)c3)CCCN(C(=O)c3ccccc3)C2)CC1` the same measures were 13.2 µM (active) and 18.7 µM (active).
On to `Cn1c(=O)n(-c2ccc(C(C)(C)C#N)cc2)c2c3cc(-c4cnc5ccccc5c4)ccc3ncc21`, for which the Potency in assay [1] was 3.72 µM (active); in assay [2] it was 0.0332 µM (active).
In the same order, the values of `Cc1ccnc(NS(=O)(=O)c2ccc(NC(=O)Nc3ccc(S(=O)(=O)Nc4nccc(C)n4)cc3)cc2)n1` are 16.6 µM (active) and 18.7 µM (active).
On to `CC1(C)Cc2c(-c3ccccc3)c(-c3ccc(Cl)cc3)c(CC(=O)O)n2C1`, for which the Potency in assay [1] is 18.7 µM (active); in assay [2], 16.6 µM (active).
For `COc1ccccc1-c1cccc(-c2c(O)c3cc(C#N)c(Cl)cc3[nH]c2=O)c1` the same measures were “inactive” and “inactive”.
On to `COc1nc(C)cnc1NS(=O)(=O)c1cccnc1-c1ccc(-c2nnco2)cc1`, for which the Potency result in assay [1] and in assay [2] was “inactive” in each case.
In the case of `CC(C)(C)OC(=O)Nc1ccc(-c2cc(C(=O)NCCCCCCC(=O)NO)no2)cc1`, the Potency in assay [1] was 0.0935 µM (active); in assay [2] it was 1.18 µM (active).
For `CC1(C)SCCN(S(=O)(=O)c2ccc(OCC#CCO)cc2)[C@@H]1C(=O)NO` the same measures were “inactive” and “inactive”.
For `O=C(Nc1ccc(OC(F)(F)F)cc1)c1sccc1NCc1ccnc2ccccc12` the same measures were 18.7 µM (active) and 18.7 µM (active).
As for `CN1CCN(c2ccc3nc(-c4c(N)c5c(F)cccc5[nH]c4=O)[nH]c3c2)CC1`, the values for the Potency in assay [1] and in assay [2] were 1.66 µM (active) and 18.7 µM (active), respectively.
With `Cc1ccc(C(=O)Nc2ccc(CN3CCN(C)CC3)c(C(F)(F)F)c2)cc1C#Cc1cnc2cccnn12`, the Potency in assay [1] was 1.32 µM (active); in assay [2], 6.62 µM (active).
On to `CC[C@H](CO)Nc1nc(NCc2ccccc2)c2ncn(C(C)C)c2n1`, for which the Potency in assay [1] was 20.9 µM (active); in assay [2] it was 23.5 µM (active).
As to `C=CC(=O)Nc1cc2c(Nc3ccc(F)c(Cl)c3)ncnc2cc1C#CC(C)(C)N1CCN(C)CC1`, the Potency in assay [1] is 0.833 µM (active); in assay [2] it was 16.6 µM (active).
On to `COc1cc(OC2CCN(C)CC2)ccc1Nc1ncc2c(n1)n(C1CCCC1)c(=O)n2C`, for which the Potency was 10.5 µM (active) in assay [1] and 16.6 µM (active) in assay [2].
In the same order, the values of `COc1cc2c(Oc3ccc(NC(=O)C4(C(=O)Nc5ccc(F)cc5)CC4)cc3F)ccnc2cc1OCCCN1CCOCC1` are 16.6 µM (active) and 16.6 µM (active).
In the same order, the values of `CCN1CCN(Cc2ccc(-c3cc4c(N[C@H](C)c5ccccc5)ncnc4[nH]3)cc2)CC1` are 16.6 µM (active) and 23.5 µM (active).
In the same order, the values of `CC(C)Oc1cc(Nc2nc(N[C@@H](C)c3ccc(F)cn3)ncc2Cl)[nH]n1` are 20.9 µM (active) and 20.9 µM (active).
Regarding `CCC(=O)N[C@H]1CC[C@H](C(=O)N(C)c2ccc(-c3nc4ccccc4o3)cc2)C1`, the Potency in assay [1] and in assay [2] was 7.43 µM (active) each time.
Consider `Cn1cc(-c2ccc3nnc(Sc4ccc5ncccc5c4)n3n2)cn1`, for which the Potency result in assay [1] and in assay [2] was “inactive” each time.
On to `Nc1cccc(S(=O)(=O)N2CCCN(S(=O)(=O)c3ccc4c(c3)OCCO4)CC2)c1`, for which the Potency result in assay [1] and in assay [2] was “inactive” in each case.
In the case of `Cc1cc(SCc2sc(-c3ccc(C(F)(F)F)cc3)nc2C)ccc1OCC(=O)O`, the Potency entry in assay [1] and in assay [2] was “inactive” throughout.
Regarding `CCN(CC)CCCCNc1ncc2cc(-c3cc(OC)cc(OC)c3)c(NC(=O)NC(C)(C)C)nc2n1`, the Potency in assay [1] and in assay [2] was 20.9 µM (active) throughout.
Turning to `OC[C@H](Cc1ccccc1)Nc1nc(Oc2ccc3c(c2)CCC3)nc2c1ncn2Cc1ccc(-c2ccccc2)cc1`, the results for the Potency in assay [1] and in assay [2] were 10.5 µM (active) and 13.2 µM (active), respectively.
For `Cc1c(C(=O)Nc2ccc(N3C[C@@H](C)O[C@@H](C)C3)nc2)cccc1-c1ccc(OC(F)(F)F)cc1` the same measures were 20.9 µM (active) and 23.5 µM (active).
In the case of `CCN(c1ccccc1)c1cc(NC)[n+](C)c(C)n1`, the Potency in assay [1] and in assay [2] was 18.7 µM (active) throughout.
For `CN(C)CCCN=c1c2ccccc2n(C)c2[nH]c(=O)n(C)c(=O)c12`, the Potency in assay [1] and in assay [2] was 7.43 µM (active) each time.
Turning to `C[C@@H](Oc1cc(-c2cnn(C3CCNCC3)c2)cnc1N)c1c(Cl)ccc(F)c1Cl`, the Potency is 16.6 µM (active) in assay [1] and 18.7 µM (active) in assay [2].
As to `O=C(O)c1ccc(-c2cc3cccnc3c(-c3ccc4nonc4c3)n2)cc1`, the Potency entry in assay [1] and in assay [2] was “inactive” in each case.
As for `CCc1cc(Nc2nccc(-c3c(-c4ccc(OC)c(C(=O)Nc5c(F)cccc5F)c4)nc4ccccn34)n2)c(OC)cc1N1CCC(N2CCN(S(C)(=O)=O)CC2)CC1`, the Potency in assay [1] was 3.72 µM (active). The Potency result in assay [2] was “inactive”.

These data come from PubChem BioAssay (NCATS).
